Source: PubChem BioAssay (National Center for Advancing Translational Sciences (NCATS))
KDM4E inh: blocks human JMJD2E demethylase activity; Potency, µM (series often up to 57.1 µM), hits mostly inhibitors; 230,000 tested, 1.6% active; JMJD2E catalytic domain, FDH-coupled NADH fluorescence (FDH is formaldehyde dehydrogenase); B2RXH2; AID 2147; active means well fitted inhibition curve with a large enough effect, not every such curve was filed as active; inconclusive means small, poorly fitted or top-dose-only effect, or another doubt; inactive means no such curve, though single readings can be large or run the other way; further: nearly all actives have a fitted effect of over 50% in size
Epigenetic reg: derepresses silenced GFP reporter in murine cells. Potency, µM (highest dose often 53.9 µM), actives largely listed as activators. 280,000 tested, 0.2% active. AID 1865. murine LDR cells, GFP reporter derepression, 30 h; further: nearly all actives have a fitted effect of over 60% in size
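Reporter derepression read as number of fluorescent GFP-positive objects, 20-120 um in size, counted by laser-scanning cytometer. Mouse LDR line with an epigenetically silenced CMV-GFP locus; compound incubation 30 h, 37 C.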
NPSR antag: blocks cAMP signaling of the human neuropeptide S receptor; Q6W5P4; CHO-NPSR cells, cAMP TR-FRET, antagonist mode; Potency, µM (highest dose often 38.3 µM), hits mostly inhibitors; 220,000 tested, 1% active; AID 1461; further: nearly all actives have a fitted effect of over 50% in size
KAT2A inh: blocks human GCN5L2 histone acetyltransferase; Q92830; GCN5L2 HAT assay, ThioGlo1 CoA-SH fluorescence; Potency, µM (doses to about 58.9 µM), hits mostly inhibitors; 390,000 tested, 0.21% active; AID 504327
Target sequence (Q92830 whole entry, looked up): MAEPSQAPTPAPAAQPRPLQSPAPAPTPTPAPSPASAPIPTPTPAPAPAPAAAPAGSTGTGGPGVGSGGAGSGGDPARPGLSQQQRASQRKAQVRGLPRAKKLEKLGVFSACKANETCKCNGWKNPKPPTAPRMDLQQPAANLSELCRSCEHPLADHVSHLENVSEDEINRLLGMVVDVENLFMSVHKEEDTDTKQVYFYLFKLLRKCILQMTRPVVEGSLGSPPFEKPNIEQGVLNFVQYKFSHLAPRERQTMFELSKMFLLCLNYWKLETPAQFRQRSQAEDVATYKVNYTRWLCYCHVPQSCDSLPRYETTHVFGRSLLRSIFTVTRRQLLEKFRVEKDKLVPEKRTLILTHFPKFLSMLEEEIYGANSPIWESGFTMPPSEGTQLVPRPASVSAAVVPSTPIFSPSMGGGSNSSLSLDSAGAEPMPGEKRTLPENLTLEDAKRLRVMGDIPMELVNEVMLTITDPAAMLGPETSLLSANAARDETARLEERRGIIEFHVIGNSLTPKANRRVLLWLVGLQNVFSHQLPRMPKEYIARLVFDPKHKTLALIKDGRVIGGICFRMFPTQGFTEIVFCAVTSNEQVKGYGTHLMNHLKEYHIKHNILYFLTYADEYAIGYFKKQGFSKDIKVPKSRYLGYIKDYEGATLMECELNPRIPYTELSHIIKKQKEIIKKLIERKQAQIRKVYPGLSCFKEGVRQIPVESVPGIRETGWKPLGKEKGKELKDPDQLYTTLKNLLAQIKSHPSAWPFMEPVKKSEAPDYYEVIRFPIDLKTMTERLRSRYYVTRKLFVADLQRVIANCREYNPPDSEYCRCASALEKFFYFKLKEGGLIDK
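qHTS, 1536-well. 20nM enzyme, pH 7.5 HEPES/EDTA/Tween-20 buffer; 15 min compound preinc., RT. Start: 75uM H3(1-25), 70uM AcCoA, 50uM ThioGlo1. Read Ex340/Em540 at t=0 (autofluorescence flag) and t=20 min.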
Sfp inh: blocks B. subtilis Sfp PPTase activity. Q9F4F7. Biochemical Sfp PPTase activity, qHTS. Potency, µM, hits mostly inhibitors. 310,000 tested, 3.5% active. AID 1490;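 further: the enzyme is Sfp with the accession as filed and its product quenches rhodamine fluorescence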
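Fluorescence-quenching assay with 15 nM Sfp, 5 uM rhodamine-CoA and 12.5 uM BHQ-2-labelled ybbR peptide in pH 7.6 Hepes/MgCl2 buffer. Enzyme was pre-incubated with compound for 15 min at room temperature. Rate was taken from the 30-min fluorescence change (525/598 nm).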
IMPase Li inh: membrane-permeable IMPase blocker, potentiated with lithium; CHO-M1 cells, IP1 TR-FRET (IP-One), carbachol + lithium; Potency, µM (highest dose often 59.4 µM), most hits filed as inhibitors; 210,000 tested, 0.35% active;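 further: IP1 builds up when IMPase is blocked and the TR-FRET signal falls; nearly all actives have a fitted effect of over 50% in size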
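Concentration–response in CHO-M1 cells, lithium-potentiated; 30 min at 37C. IP1 detected by competitive TR-FRET after 10 min lysis at RT. Hill-fitted AC50.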
Each line names hits and unclear results; the compound was inactive in the other large screens; ! = not confirmed by another sample. A selection: hits, their analogues and other compounds. The true share with any hit is near 3.6%. Unless noted, the call rests on the fitted dose curve; in most records, active means well fitted curve in the direction sought with a large enough effect; inconclusive means small, poorly fitted or top-dose-only effect, or another doubt; inactive means no such curve, though single readings can be large; an effect the other way counts as inactive or inconclusive.

CC(=O)OCCNc1cc(N2CCN(C)CC2)c2noc3c2c1C(=O)c1ccccc1-3	NPSR antag 10µM
CCN(Cc1ccncc1)C(=O)CC1C(=O)NCCN1Cc1ccc(F)c(F)c1 (stereo unspecified)	KDM4E inh inconclusive, Sfp inh 79µM
O=C1C(=C(c2ccccc2)c2ccccc2)Nc2ccccc21	NPSR antag 12.6µM
O=C(COc1ccccc1[N+](=O)[O-])N/N=C/c1ccccn1	Sfp inh 50.1µM
CO[C@@H]1COC(=O)C/C=C\[C@@H](C)COC(=O)[C@H](Cc2ccccc2)NC(=O)C/C=C\[C@H]1C	none (no result: KDM4E inh, NPSR antag, KAT2A inh, IMPase Li inh)
CCc1c(C)nc2ccc(Br)cc2c1Cl	IMPase Li inh 11µM
C=C1C(=O)C=C2CN(C(=O)c3ccccc3)[C@@](Cc3ccc(OC)cc3)(C(=O)OC)[C@@H]12	KDM4E inh inconclusive, Epigenetic reg inconclusive, Sfp inh 3.98µM (no result: NPSR antag, KAT2A inh)
CCn1c(=O)n(C2=C(CO)CN(CC3CCCCCCC3)CC2)c2ccccc21	none (no result: KDM4E inh, Epigenetic reg, NPSR antag, IMPase Li inh)
CCOC(=O)N1CCc2c(sc3c2C(=O)NC(c2ccc(C(=O)OC)cc2)N3)C1 (stereo unspecified)	none (no result: KDM4E inh, NPSR antag, Sfp inh, IMPase Li inh)
CCOc1ccc2cc(C#N)c(SCC(=O)NC(C)CC)nc2c1 (stereo unspecified)	NPSR antag 6.3µM, IMPase Li inh 3.5µM
Cc1cc(N/N=C/c2ccc(Cl)cc2Cl)nc(NCc2ccccc2)n1	Epigenetic reg inconclusive, NPSR antag inconclusive, Sfp inh inconclusive
CCCCC(=O)O[C@]1(C(=O)CO)CCC2C3CCC4=CC(=O)CCC4(C)C3C(O)CC21C (stereo partly specified)	none (no result: KDM4E inh, Epigenetic reg, NPSR antag, IMPase Li inh)
CC12CCC=CC1C(c1cccc([N+](=O)[O-])c1)N(Cc1ccccc1)C2=O (stereo unspecified)	none (no result: KDM4E inh, Epigenetic reg, NPSR antag, KAT2A inh, IMPase Li inh)
O=c1cc(CO)oc(C(Nc2ccccn2)c2ccc(F)cc2)c1O (stereo unspecified)	KDM4E inh inconclusive, Sfp inh 10µM
Cc1ccc(Cn2nc(C)c(NC(=O)CSc3nc4c(c(C(F)(F)F)n3)CCc3ccccc3-4)c2C)cc1	none
Cn1c(-c2ccco2)n[nH]c1=S	KDM4E inh inconclusive
COc1cccc(/C(O)=C/c2nc3ccc(C(=O)NCCc4cccc(C)c4)cc3[nH]c2=O)c1	KDM4E inh inconclusive, Epigenetic reg 14.1µM
C[C@@](N)(/C=C\c1ccccc1)C(=O)O	none (no result: KDM4E inh, Epigenetic reg, NPSR antag, KAT2A inh, Sfp inh)
CCOC(=O)c1c(NC(=O)C2c3ccccc3Oc3ccccc32)sc(C)c1CC	none (no result: KDM4E inh, NPSR antag, Sfp inh, IMPase Li inh)
COc1ccc(-c2coc3cc(O)cc(O)c3c2=O)cc1	KDM4E inh inconclusive, Sfp inh 50µM!
COc1ccc(Oc2nc(-c3cccnc3)nc3ccccc23)cc1	Sfp inh inconclusive (no result: IMPase Li inh)
COc1ccc2c(c1)O[C@@H](c1ccc3c(c1)OCO3)[C@H](OC(=O)NCCOc1ccccc1)C2=O	none (no result: NPSR antag, KAT2A inh)
CCCCC/C=C\C\C=C/C=C/C=C/[C@@H](SCC(N)C(=O)NCC(=O)O)[C@@H](O)CCCC(=O)O (stereo partly specified)	none (no result: NPSR antag, KAT2A inh)
COc1ccccc1-c1noc(CCC(=O)Nc2ccccc2Cl)n1	Sfp inh 10µM
O=C1NN(c2ccccc2)C(=O)/C1=C/c1ccc(-c2ccc(Cl)c(C(=O)O)c2)o1	KDM4E inh inconclusive
Cc1nc2ccc(NC(=O)COc3ccccc3C)cc2s1	Sfp inh 31.6µM
Cc1cccc(C(=O)NNC(=O)CCC(=O)Nc2cccc(Cl)c2C)c1	none
CCN1CCN(c2cc(N3CCN(C(=O)c4ccco4)CC3)c3c4c(onc24)-c2ccccc2C3=O)CC1	Sfp inh 50µM (no result: KDM4E inh, Epigenetic reg, NPSR antag, IMPase Li inh)
CC1(O)/C=C\C=C(\CO)C2CC(C)(C)C2(O)CC1 (stereo unspecified)	none (no result: NPSR antag, KAT2A inh)
Cc1cccc(NC(=S)NCCc2ccccc2)c1C	none (no result: KDM4E inh, Epigenetic reg, NPSR antag, IMPase Li inh)
COc1ccc(-c2ccc(OC)c(C3C4C=CCCC4(C)C(=O)N3Cc3ccccc3)c2)cc1 (stereo unspecified)	none (no result: KDM4E inh, Epigenetic reg, NPSR antag, KAT2A inh, IMPase Li inh)
COc1ccc(NC(=O)CSCc2cc(=O)c3cc(Cl)ccc3[nH]2)cc1	none (no result: KDM4E inh, NPSR antag, Sfp inh, IMPase Li inh)
CCC1=C2CC[C@H]3C(=O)N(c4ccccc4)C(=O)[C@H]3[C@H]2[C@@]2(C)C(=O)N(Cc3ccccc3)C(=O)N2C1=O	none (no result: NPSR antag, KAT2A inh)
O=c1cc(-c2ccc(O)c(O)c2)oc2ccccc12	KDM4E inh 8.9µM (no result: NPSR antag)
O=C1C(Cl)=C(NCCCO)C(=O)c2ccccc21	none
Cc1cc(Nc2ccc(Cl)cc2)nc(NCc2ccccc2)n1	KDM4E inh inconclusive, Sfp inh 20µM
C=CCNC(=O)N1CCc2nc(-c3ccccc3)c3c(c2C1)CO[C@@H](C)C3	none (no result: Epigenetic reg, NPSR antag, KAT2A inh)
